Reference: PubChem BioAssay AID697 (Columbia University Molecular Screening Center, 2007)
Hit rate of the full screen: of about 96,000 compounds, about 100 (0.1%) were called active. The entries come from a sample that favours actives as a whole. A number with no mark means an inactive call.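 How the source made its calls: active means activation at 2 µM above a set limit, the mean plus 5 SD (cut at about 37% in these data); inactive means the rest.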

target: Tyrosine-protein phosphatase non-receptor type 22 (Homo sapiens) (UniProt Q9Y2R2); assay: LYP phosphatase activators, primary screen, biochemical, DiFMUP fluorescence, 2 µM (AID 697); details: recombinant LYP, at 2 µM, stronger effect = higher value, 0 = plate median, 100 = signal doubled
Sequence (Q9Y2R2 whole entry, looked up): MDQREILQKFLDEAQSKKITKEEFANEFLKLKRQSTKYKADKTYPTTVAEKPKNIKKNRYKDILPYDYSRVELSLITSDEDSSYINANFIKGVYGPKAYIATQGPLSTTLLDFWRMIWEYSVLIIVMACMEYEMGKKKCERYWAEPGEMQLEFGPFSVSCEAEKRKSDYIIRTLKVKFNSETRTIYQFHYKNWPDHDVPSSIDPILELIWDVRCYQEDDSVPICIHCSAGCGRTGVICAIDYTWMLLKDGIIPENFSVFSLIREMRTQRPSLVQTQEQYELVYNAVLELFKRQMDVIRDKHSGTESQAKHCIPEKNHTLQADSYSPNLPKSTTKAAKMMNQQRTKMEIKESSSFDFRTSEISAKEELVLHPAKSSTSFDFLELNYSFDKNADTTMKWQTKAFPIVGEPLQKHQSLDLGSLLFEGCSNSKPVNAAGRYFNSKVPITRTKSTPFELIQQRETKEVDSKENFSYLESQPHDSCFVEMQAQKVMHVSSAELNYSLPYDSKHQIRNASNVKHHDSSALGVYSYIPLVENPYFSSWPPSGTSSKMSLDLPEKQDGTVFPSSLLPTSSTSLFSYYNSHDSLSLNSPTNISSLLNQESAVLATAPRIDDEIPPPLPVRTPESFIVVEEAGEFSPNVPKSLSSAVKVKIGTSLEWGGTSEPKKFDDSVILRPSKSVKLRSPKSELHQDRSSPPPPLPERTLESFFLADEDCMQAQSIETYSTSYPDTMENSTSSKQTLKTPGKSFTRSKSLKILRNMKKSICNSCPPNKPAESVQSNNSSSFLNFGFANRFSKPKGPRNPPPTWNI

Q: How did the activation turn out when O=C(/C=C/c1cccs1)c1cc(Cl)ccc1OC(=O)N1CCOCC1 was run?
A: The activation was 2.4%.

Q: How did the activation turn out when CCOC(=O)C(=CNc1cccc(C)n1)C(=O)OCC was run?
A: The activation was 6.8%.

Q: How did the activation turn out when O=C(CN1C(=O)NC(Cc2ccccc2)(Cc2ccccc2)C1=O)NCC1CCCCC1 was run?
A: Its activation is 0.3%.

Q: How did the activation turn out when O=S(=O)(c1cccc2nonc12)N1CCN(c2cccc(Cl)c2)CC1 was run?
A: Its activation is 8.3%.

Q: For O=C(NN1C(=O)C2C3C=CC(C4CC34)C2C1=O)c1ccc(Cl)cc1 (stereo not given), which activation is on record?
A: Its activation is 3.3%.

Q: With COc1cccc(C(=O)Nc2ccc(NC(=O)c3ccco3)cn2)c1 as the compound, how does the activation read?
A: Its activation is 6.7%.

Q: Which activation does the source give for O=C(Nc1cc2ccccc2oc1=O)C1CCCCC1 here?
A: Its activation is -7.9%.

Q: With O=C(NC1CC1)c1ccc2c(c1)NC(=O)c1ccccc1S2 as the compound, how does the activation read?
A: The activation was 3.4%.

Q: For CCOC(=O)C1CSC(CC(=O)Nc2ccc(OCC)cc2)C(=O)N1 (stereo not given), which activation is on record?
A: The activation was 4.7%.

Q: How did the activation turn out when COC(=O)CSc1nc(C)c2ccc(OC)cc2n1 was run?
A: The activation was -3.9%.

Q: CC1(C)Cc2cccc(OCC(N)=O)c2O1 was tested. Which activation did it give?
A: Its activation is -3.7%.

Q: CCCCNS(=O)(=O)c1ccc(S(=O)(=O)n2cnc3ccccc32)cc1 was tested. Which activation did it give?
A: The activation was -10.5%.

Q: Which activation does the source give for O=C1OC(c2ccc(Cl)cc2)=N/C1=C\c1cccnc1 here?
A: Its activation is 7.7%.

Q: With FC(F)(F)c1cnc(Oc2ccccc2-c2nnc(-c3ccc(Cl)cc3)o2)c(Cl)c1 as the compound, how does the activation read?
A: The activation was 4.7%.

Q: For O=C(NC1CCCCC1)c1ccc(CNc2c(N3CCOCC3)c(=O)c2=O)cc1, which activation is on record?
A: The activation was 10.2%.

Q: Which activation does the source give for Cc1ccc(S(=O)(=O)NC(=O)COc2ccccc2C)cc1 here?
A: Its activation is -2.9%.

Q: Which activation does the source give for N/C(=N\OC(=O)c1cc(-c2ccccc2)nc2ccccc12)c1ccncc1 here?
A: The activation was -7.1%.

Q: With CC1(C)CC(=O)C=C(N2CCCC2)C1 as the compound, how does the activation read?
A: Its activation is -1.1%.

Q: How did the activation turn out when CC(=O)c1cc2c(cc1NC(=O)CN1CCCCCC1)OCO2 was run?
A: Its activation is -5.9%.

Q: For CCn1c(/C=C/c2ccc([N+](=O)[O-])o2)nc2ccccc2c1=O, which activation is on record?
A: The activation was -10.9%.

Q: For CCOC(=O)CNC(=O)CSc1nc2cccnc2n1CC, which activation is on record?
A: The activation was -4.9%.

Q: C=CCn1c(SCCOc2ccc(OC)cc2)nnc1C(NC(=O)c1ccc(OC)cc1)C(C)C (stereo not given) was tested. Which activation did it give?
A: Its activation is -4.5%.

Q: COc1ccc2c(c1)cc1n2CCN=C1NN was tested. Which activation did it give?
A: The activation was 0.1%.

Q: With O=C(COc1ccc2c(C(F)(F)F)cc(=O)oc2c1)Nc1ccc2c(c1)OCCO2 as the compound, how does the activation read?
A: The activation was -12.8%.

Q: How did the activation turn out when Cc1cccc(C)c1OC(=O)CSc1nnc(-c2ccccc2)o1 was run?
A: The activation was 1.3%.

Q: COc1cc(N2CCCC2)c(OC)cc1/C=C(/C#N)c1cccc(Br)c1 was tested. Which activation did it give?
A: Its activation is -2.3%.

Q: For CCOc1c(Br)cc(/C=C2\C(=O)N(CCC#N)N=C2C)cc1OC, which activation is on record?
A: The activation was -0.1%.

Q: For COc1ccc(CCN(C(=O)COc2ccccc2)c2nc(-c3ccccc3)cs2)cc1OC, which activation is on record?
A: Its activation is -13.3%.

Q: For CCC(C)NC(=O)c1cc(Cl)ccc1OC (stereo not given), which activation is on record?
A: Its activation is 7%.

Q: For O=C(NC1CCCC1)C(c1ccccn1)N(C(=O)c1csnn1)C1CCCC1 (stereo not given), which activation is on record?
A: The activation was -2.6%.

Q: COc1cc(C(=S)N2CCOCC2)cc(OC)c1OC(=O)c1cc([N+](=O)[O-])c(C)c([N+](=O)[O-])c1 was tested. Which activation did it give?
A: The activation was 7%.

Q: Which activation does the source give for CCCc1nc2oc3c(OCC)ncnc3c2c2c1COC(C)(C)C2 here?
A: Its activation is -1.3%.

Q: Which activation does the source give for Cc1ccc(S(=O)(=O)N2CCC(C(=O)NCC3CCCO3)CC2)cc1 (stereo not given) here?
A: The activation was 0.4%.

Q: Which activation does the source give for Cc1cc(C)c2c(-n3cccc3)c(C(=O)NNS(=O)(=O)c3ccc(F)cc3)sc2n1 here?
A: Its activation is -0.7%.

Q: How did the activation turn out when Cc1cc(C)cc(N(CC(=O)N2CC=C(c3ccccc3)CC2)S(=O)(=O)c2c(C)noc2C)c1 was run?
A: The activation was -2.1%.

Q: Which activation does the source give for CCN(CC)CCn1c2ccc(Cl)cc2c2nc(C)sc21 here?
A: The activation was -0.1%.

Q: For COC(=O)C1=C(C(=O)OC)C2(OC1c1ccc(Br)cc1)C(=O)c1ccccc1C2=O (stereo not given), which activation is on record?
A: Its activation is -2.6%.

Q: Which activation does the source give for Cc1ccc(-c2nn(-c3ccccc3)cc2/C=N/NC(=O)c2ccc3c(c2)OCO3)cc1 here?
A: The activation was -4.4%.

Q: For O=C(/C=C/c1ccc(Cl)cc1Cl)c1cccnc1, which activation is on record?
A: Its activation is 2.2%.

Q: For Cc1ccc2[nH]c3c(=O)n(Cc4ccccn4)cnc3c2c1, which activation is on record?
A: The activation was -0.9%.

Q: How did the activation turn out when CCCCCCc1cc2cc(-c3nnc(-c4cccc(OC)c4)o3)c(=O)oc2cc1O was run?
A: Its activation is -30.3%.

Q: Which activation does the source give for CC(C)(CCl)C(=O)Nc1ccc(Sc2ccc(F)cc2)cc1 here?
A: Its activation is 1.3%.

Q: With CC(C)C(=O)Nc1nnc(Sc2ccc(N(C)C)cc2)s1 as the compound, how does the activation read?
A: The activation was -2.7%.

Q: With CCN(CC)C(=O)CSc1nc2ccccc2o1 as the compound, how does the activation read?
A: Its activation is 8.6%.

Q: For COCc1cc(C)nc2sc3c(=O)n(-c4cccc5ccccc45)nnc3c12, which activation is on record?
A: The activation was -7.5%.

Q: Which activation does the source give for CCCCNC(=O)c1onc(CSc2cccc(OC)c2)c1C(=O)O here?
A: Its activation is 4.5%.

Q: For CCOc1ccc(NC(=O)C2CC(=O)N=C(N)S2)cc1 (stereo not given), which activation is on record?
A: The activation was -0.7%.

Q: C/C(=N/NC(=O)c1ccc(NC(=O)c2ccc(F)cc2)cc1)c1ccccc1 was tested. Which activation did it give?
A: The activation was -1.9%.

Q: CCC(C)NC(=O)c1ccccc1NC(=O)c1ccccc1N(C)S(C)(=O)=O (stereo not given) was tested. Which activation did it give?
A: Its activation is 0.7%.

Q: For COc1cc(/C=C(\C#N)c2nc3c(s2)CC(C)CC3)ccc1O (stereo not given), which activation is on record?
A: Its activation is -3.9%.

Q: How did the activation turn out when COc1ccc(CNc2ccc3c(c2)CCC3)cc1OC was run?
A: Its activation is -10.3%.

Q: With CC(C)C(=O)Nc1ccc2c(c1)oc1ccccc12 as the compound, how does the activation read?
A: Its activation is -1.6%.

Q: How did the activation turn out when O=C(COc1ccc(S(=O)(=O)NCc2ccccc2)cc1)N1CCOCC1 was run?
A: The activation was 2.4%.

Q: O=C(CCN1CCc2ccccc2C(O)(c2ccccc2)C1)c1ccc2c(c1)OCCO2 (stereo not given) was tested. Which activation did it give?
A: The activation was -5.7%.

Q: Which activation does the source give for CCCCCOC(=O)c1ccc(N2C(=O)C3C4C=CC(C4)C3C2=O)cc1 (stereo not given) here?
A: Its activation is 12.4%.

Q: Which activation does the source give for COc1ccccc1CNS(=O)(=O)c1ccc(C)cc1 here?
A: The activation was -13.5%.

Q: For CC(Oc1ccc(-c2ccccc2)c(F)c1)c1ccn(S(=O)(=O)c2cccc3ccccc23)n1 (stereo not given), which activation is on record?
A: Its activation is -6.9%.

Q: For Cc1noc(NS(=O)(=O)c2ccc(N/C=C/C(=O)c3ccccc3)cc2)c1C, which activation is on record?
A: The activation was 1.5%.

Q: How did the activation turn out when CCn1c(C)nc2c1C(=O)c1ccccc1C2=O was run?
A: The activation was -0.9%.

Q: Which activation does the source give for CCCCCc1ccc(-c2ccc(C(=O)O)cc2)nc1 here?
A: The activation was -8.9%.
